Source: article PMC12820563, “FoxP3 forms a head-to-head dimer in vivo and stabilizes its multimerization on adjacent microsatellites”
Over roughly 16,000 sequences, “rpm ratio (pull-down/input)” has its median near 0.5; the highest 2% begin near 5.5. This excerpt belongs to a sample that is enriched for the highest values.

What follows are sequences tested against T1, MBP-FoxP3dN (Mus musculus, UniProt Q99JB6 188-423) (assay: PD-seq (MBP pull-down with sequencing); 20 mM Tris-HCl pH 7.5, 100 mM NaCl, 1.5 mM MgCl2, 0.4 uM protein, 0.1 uM dsDNA library, 30 min, room temperature, amylose pull-down; high values mean tight binding). Conditions: protein: recombinant; tags: His6-MBP; chain copies: 2; dsDNA, one strand shown.
T1 sequence: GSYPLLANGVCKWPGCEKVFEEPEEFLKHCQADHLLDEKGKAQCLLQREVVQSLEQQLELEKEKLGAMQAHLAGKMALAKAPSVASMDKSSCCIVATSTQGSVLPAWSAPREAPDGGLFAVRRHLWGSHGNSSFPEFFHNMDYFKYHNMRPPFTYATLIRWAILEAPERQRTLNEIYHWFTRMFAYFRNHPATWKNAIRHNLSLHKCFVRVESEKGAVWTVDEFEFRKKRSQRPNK
In short: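 A fragment of mouse FoxP3 or FoxP1 without its N-terminus, carrying a His6-MBP tag and produced in E. coli, was combined at 0.4 µM with a 0.1 µM degenerate double-stranded DNA library filled in with Klenow. The mixture sat for 30 min at room temperature in Tris pH 7.5 buffer containing NaCl and MgCl2. Protein–DNA complexes were captured on amylose resin, washed three times, and the DNA was freed with proteinase K, barcoded by PCR and sequenced on Illumina. Binding is expressed as reads-per-million enrichment of pull-down over input, with replicates pooled.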

Row | Sequence | binding signal
1 | GATGATTGTTCTCCCAGCTGATGAATTGTGCAACTCGAGTAAACAAATTTTCCTAATCTTTCTGTTCAAGCGCCATCTAC | 6.92 RPM ratio (pull-down/input)
2 | GATGATTGTTCTCCCAGCTGATGAATTGTAGTTCTCGAGTAAACAAATTTTCCTAATCTTTCTGTTCAAGCGCCATCTAC | 1.39 RPM ratio (pull-down/input)
3 | GATGATTGTTCTCCCAGCTGATGAATTCTGTTTATCGAGTAAACAAATTTTCCTAATCTTTCTGTTCAAGCGCCATCTAC | 7.92 RPM ratio (pull-down/input)
4 | GATGATTGTTCTCCCAGCTGATGAATTTAGCAGGTCGAGTAAACAAATTTTCCTAATCTTTCTGTTCAAGCGCCATCTAC | 0.708 RPM ratio (pull-down/input)
5 | GATGATTGTTCTCCCAGCTGATGAATTTGATTACTCGAGTAAACAAATTTTCCTAATCTTTCTGTTCAAGCGCCATCTAC | 6.08 RPM ratio (pull-down/input)
6 | GATGATTGTTCTCCCAGCTGATGAATTGGTCCACTCGAGTAAACAAATTTTCCTAATCTTTCTGTTCAAGCGCCATCTAC | 0.387 RPM ratio (pull-down/input)
7 | GATGATTGTTCTCCCAGCTGATGAATTATTATTATCGAGTAAACAAATTTTCCTAATCTTTCTGTTCAAGCGCCATCTAC | 1.99 RPM ratio (pull-down/input)
8 | GATGATTGTTCTCCCAGCTGATGAATTGCATGATTCGAGTAAACAAATTTTCCTAATCTTTCTGTTCAAGCGCCATCTAC | 1.35 RPM ratio (pull-down/input)
9 | GATGATTGTTCTCCCAGCTGATGAATTCTTTGGCTCGAGTAAACAAATTTTCCTAATCTTTCTGTTCAAGCGCCATCTAC | 0.217 RPM ratio (pull-down/input)
10 | GATGATTGTTCTCCCAGCTGATGAATTCTATAGTTCGAGTAAACAAATTTTCCTAATCTTTCTGTTCAAGCGCCATCTAC | 0.74 RPM ratio (pull-down/input)
11 | GATGATTGTTCTCCCAGCTGATGAATTTGAGTTTTCGAGTAAACAAATTTTCCTAATCTTTCTGTTCAAGCGCCATCTAC | 0.885 RPM ratio (pull-down/input)
12 | GATGATTGTTCTCCCAGCTGATGAATTTCATCTGTCGAGTAAACAAATTTTCCTAATCTTTCTGTTCAAGCGCCATCTAC | 0.411 RPM ratio (pull-down/input)
13 | GATGATTGTTCTCCCAGCTGATGAATTTAGGGTATCGAGTAAACAAATTTTCCTAATCTTTCTGTTCAAGCGCCATCTAC | 1.02 RPM ratio (pull-down/input)
14 | GATGATTGTTCTCCCAGCTGATGAATTGAGCATTTCGAGTAAACAAATTTTCCTAATCTTTCTGTTCAAGCGCCATCTAC | 6.08 RPM ratio (pull-down/input)
15 | GATGATTGTTCTCCCAGCTGATGAATTCCTGAATTCGAGTAAACAAATTTTCCTAATCTTTCTGTTCAAGCGCCATCTAC | 0.481 RPM ratio (pull-down/input)
16 | GATGATTGTTCTCCCAGCTGATGAATTTTCGCATTCGAGTAAACAAATTTTCCTAATCTTTCTGTTCAAGCGCCATCTAC | 6.27 RPM ratio (pull-down/input)

Row | Sequence | binding signal
17 | GATGATTGTTCTCCCAGCTGATGAATTGTCATTTTCGAGTAAACAAATTTTCCTAATCTTTCTGTTCAAGCGCCATCTAC | 0.999 RPM ratio (pull-down/input)
18 | GATGATTGTTCTCCCAGCTGATGAATTGCATTCTTCGAGTAAACAAATTTTCCTAATCTTTCTGTTCAAGCGCCATCTAC | 4.62 RPM ratio (pull-down/input)
19 | GATGATTGTTCTCCCAGCTGATGAATTGATGCCATCGAGTAAACAAATTTTCCTAATCTTTCTGTTCAAGCGCCATCTAC | 3.67 RPM ratio (pull-down/input)
20 | GATGATTGTTCTCCCAGCTGATGAATTAGATGTGTCGAGTAAACAAATTTTCCTAATCTTTCTGTTCAAGCGCCATCTAC | 2.71 RPM ratio (pull-down/input)
21 | GATGATTGTTCTCCCAGCTGATGAATTCCTCGCTTCGAGTAAACAAATTTTCCTAATCTTTCTGTTCAAGCGCCATCTAC | 0.285 RPM ratio (pull-down/input)
22 | GATGATTGTTCTCCCAGCTGATGAATTGAGCGCATCGAGTAAACAAATTTTCCTAATCTTTCTGTTCAAGCGCCATCTAC | 1.34 RPM ratio (pull-down/input)
23 | GATGATTGTTCTCCCAGCTGATGAATTGGTTACCTCGAGTAAACAAATTTTCCTAATCTTTCTGTTCAAGCGCCATCTAC | 0.673 RPM ratio (pull-down/input)
24 | GATGATTGTTCTCCCAGCTGATGAATTTTGGGCATCGAGTAAACAAATTTTCCTAATCTTTCTGTTCAAGCGCCATCTAC | 0.782 RPM ratio (pull-down/input)
25 | GATGATTGTTCTCCCAGCTGATGAATTGCCTGCGTCGAGTAAACAAATTTTCCTAATCTTTCTGTTCAAGCGCCATCTAC | 0.937 RPM ratio (pull-down/input)
26 | GATGATTGTTCTCCCAGCTGATGAATTAATCTTGTCGAGTAAACAAATTTTCCTAATCTTTCTGTTCAAGCGCCATCTAC | 0.322 RPM ratio (pull-down/input)
27 | GATGATTGTTCTCCCAGCTGATGAATTGTAGACATCGAGTAAACAAATTTTCCTAATCTTTCTGTTCAAGCGCCATCTAC | 0.874 RPM ratio (pull-down/input)
28 | GATGATTGTTCTCCCAGCTGATGAATTGCTACCATCGAGTAAACAAATTTTCCTAATCTTTCTGTTCAAGCGCCATCTAC | 0.894 RPM ratio (pull-down/input)
29 | GATGATTGTTCTCCCAGCTGATGAATTCTCGGCATCGAGTAAACAAATTTTCCTAATCTTTCTGTTCAAGCGCCATCTAC | 0.601 RPM ratio (pull-down/input)
30 | GATGATTGTTCTCCCAGCTGATGAATTAGCGCATTCGAGTAAACAAATTTTCCTAATCTTTCTGTTCAAGCGCCATCTAC | 7.23 RPM ratio (pull-down/input)
31 | GATGATTGTTCTCCCAGCTGATGAATTTGCGAATTCGAGTAAACAAATTTTCCTAATCTTTCTGTTCAAGCGCCATCTAC | 1.18 RPM ratio (pull-down/input)
32 | GATGATTGTTCTCCCAGCTGATGAATTATTCCGATCGAGTAAACAAATTTTCCTAATCTTTCTGTTCAAGCGCCATCTAC | 0.214 RPM ratio (pull-down/input)
